# Measured values from PubChem BioAssay (NCI).
# This is part of a sample that, as a whole, favours compounds with a hit. Of some 83,000 tested, about 20% had one in any assay.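 Method: cells in 96-well plates; compound added at one concentration; 48 h incubation; percent growth measured; values under 10 scored active.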 A number with no mark means an inactive call. Activity calls are given as the source filed them.
# What was measured:
# Test in all cases: NCI-60 one-dose screen, 48 h (100 = growth as untreated, 0 = no growth, -100 = all killed)
# Details in all cases: 10 µM unless noted
# NCI-H23 lung = test system: NCI-H23 lung
# NCI-H226 lung = test system: NCI-H226 lung
# NCI-H322M lung = test system: NCI-H322M lung
# HOP-62 NSCLC = test system: HOP-62 NSCLC
# NCI-H460 lung = test system: NCI-H460 lung
# HOP-92 NSCLC = test system: HOP-92 NSCLC
# NCI-H522 lung = test system: NCI-H522 lung
# A549/ATCC NSCLC = test system: A549/ATCC NSCLC
# 786-0 renal = test system: 786-0 renal
# COLO 205 colon = test system: COLO 205 colon
SMILES,growth (NCI-H23 lung),growth (NCI-H226 lung),growth (NCI-H322M lung),growth (HOP-62 NSCLC),growth (NCI-H460 lung),growth (HOP-92 NSCLC),growth (NCI-H522 lung),growth (A549/ATCC NSCLC),growth (786-0 renal),growth (COLO 205 colon)
NC(N)=NN=C(c1ccccc1)c1ccccc1,17.8%,51.4%,45.5%,28.6%,14.4%,60.7%,28.2%,50.8%,26.2%,-0.806% (active)
Cc1nn(-c2ccccc2)c(Oc2ccc(Cl)cc2)c1/C=N\N=c1/sc2ccccc2n1C,88.9%,84.3%,83.8%,86.7%,85%,71.9%,68%,86.1%,96.3%,93%
c1ccc2c(c1)nc(CN1CCOCC1)n1cc(N3CCCC3)nc21,94%,93.6%,103%,87.5%,117%,-2.06% (active),106%,87.5%,91.8%,103%
CCN(CC)CCCNc1ccc(Nc2ccc(OC)cc2)cc1,92.3%,110%,83.3%,98.1%,64.2%,83.6%,64%,92.1%,94.2%,85.7%
N#Cc1c(-c2cccc(Cl)c2)cc(-c2cccc(F)c2)[nH]c1=O,96.3%,95.1%,90.8%,93.4%,95.9%,55.3%,85%,84.5%,90.3%,109%
COC(=O)[C@]12CC[C@@H](C)[C@H](C)[C@@H]1C1=CC[C@@H]3[C@@]4(C)C(C=O)=C[C@@](C)(COC(C)=O)[C@@H]4[C@H](O)C[C@@]3(C)[C@]1(C)CC2,-12.8% (active),-25.2% (active),28.3%,8.74% (active),-64.6% (active),-6.92% (active),-35% (active),1.47% (active),-36.2% (active),-40.4% (active)
O=C(CCCCCCN1CC(=O)N2[C@@H](c3ccccc3Cl)c3[nH]c4ccccc4c3C[C@H]2C1=O)NO,76.8%,95.4%,81.8%,73.3%,67.8%,-6.12% (active),28.8%,97%,83.8%,59.6%
CCN(CC)CCN1CC(O)=C(c2nc(-c3ccc(Cl)cc3)cs2)C1=N,65.2%,99.2%,15.6%,-53.3% (active),8.48% (active),-44.3% (active),49.8%,46.8%,-68.5% (active),-58.3% (active)
N#CC1=C(c2ccc(Br)cc2)NC(SCC(=O)c2ccc(Br)cc2)NC1=O (stereo not given),105%,97%,104%,98.6%,107%,102%,99.5%,93.8%,92.6%,116%
O=C1/C(=C2/C=Nc3ccccc32)N(O)c2ccccc21,56.8%,77%,108%,95.6%,91.4%,124%,57.1%,94.2%,104%,104%
COc1cc(-c2nc(N3CCN(C)CC3)c3ccccc3n2)cc(OC)c1OC,74.4%,66.2%,84.4%,47.3%,84.5%,44.3%,8.58% (active),72.5%,47.5%,81.5%
Cc1ccc2nc(NC(=O)CSc3nc(-c4ccccc4)c(C#N)c(=O)n3Cc3ccccc3)sc2c1,85.9%,85.2%,96.4%,77.8%,98.3%,54.9%,30.5%,104%,99.3%,104%
CC1(C)CC(=O)CC2(C1)N=C(N)Nc1nc3ccccc3n12 (stereo not given),101%,95.6%,117%,119%,111%,87.3%,69.6%,97.9%,107%,102%
CCCCn1c(=O)c2c(nc(NCCc3ccc(O)c(O)c3)n2CCC)n(CCCC)c1=O,87.1%,87.7%,94.2%,96.8%,92.9%,69.8%,-0.778% (active),76.9%,81.3%,70.3%
O=c1ccn2nc3ccccc3c2[nH]1,94.6%,91.3%,97.8%,88.4%,109%,71.2%,91.9%,116%,99.2%,124%
COc1ccc(-c2nc(SC(C)C)nc(NNC(N)=S)c2C#N)cc1,69.7%,86.4%,91.3%,63.7%,22.4%,41.2%,12.8%,49.2%,85%,99.9%
CN1C(=O)N(C)C2C1NN=c1s/c(=C\c3ccccc3)c(=O)n12 (stereo not given),64.1%,80.2%,59%,46.9%,17.5%,73.9%,12.5%,39.9%,30.5%,11.9%
N#Cc1nc2c(S(=O)(=O)c3ccc(Cl)cc3)c(N)n(Nc3cccc(Cl)c3)c2nc1C#N,44.7%,85.2%,30.8%,40.2%,65.7%,-33.2% (active),57.3%,43.3%,43.9%,72.5%
COc1cc(OC)cc(C2CC(=O)Nc3c2c(C)nn3-c2nc3ccccc3[nH]2)c1 (stereo not given),5.52% (active),36.5%,59.9%,-44.2% (active),5.89% (active),0.274% (active),3.99% (active),15.2%,25.4%,51.4%
Cc1ccc(Cc2cnc(NC(=O)c3ccc4noc(-c5ccccc5)c4c3)s2)cc1,94.4%,88.3%,88.5%,64.8%,84.3%,103%,72.7%,71.7%,96.2%,107%
COC(=O)[C@]12CC[C@@H](C)[C@H](C)[C@@H]1C1=CC[C@@H]3[C@@]4(C)C(C=O)=C[C@@](C)(CO)[C@@H]4[C@H](O)C[C@@]3(C)[C@]1(C)CC2,-17.1% (active),3.36% (active),32.9%,11.9%,-35% (active),-22.8% (active),-37.5% (active),-1.72% (active),-30.4% (active),-28% (active)
CC1(C)CC(=O)C2=C(C1)N(c1ccc(OC(F)(F)F)cc1)C(N)=C(C#N)C2c1ccc(Cl)cc1 (stereo not given),85.6%,90.7%,91.3%,72.7%,93.7%,58.5%,63.1%,76.3%,78.6%,96.6%
COc1cccc(-c2nn(-c3ccccc3)cc2-c2ccnc(NCCCNC(=O)c3ccc(F)cc3)c2)c1,53.1%,60.1%,80.8%,35.6%,45.8%,57.4%,51.8%,30.5%,38.2%,31.7%
O=[N+]([O-])c1ccc(-c2cc(-c3ccc(Nc4nc(Nc5ccc(Cl)cc5)nc(Nc5ccc(Cl)cc5)n4)cc3)no2)cc1,84.1%,109%,88.4%,87.4%,95.9%,66.1%,80.9%,88.6%,89.7%,95.4%
Cc1cc(O)c(C2=NN(c3ccc(S(N)(=O)=O)cc3)C(c3ccccc3Cl)C2)cc1Cl (stereo not given),2.15% (active),38.7%,48.3%,-6.9% (active),-36.2% (active),38.5%,-56.1% (active),13%,-66.3% (active),-92.1% (active)
O=C(/C=C/c1c(Cl)nc2sccn12)c1ccc(F)c(F)c1,67%,73.2%,93.1%,79.8%,79.5%,50.6%,66.5%,80.3%,84.7%,93%
O=C1Nc2ccc(F)cc2C12Nc1cc(Cl)ccc1S2 (stereo not given),80.1%,108%,84.6%,111%,89.5%,-5.66% (active),90.9%,94.9%,105%,112%
